Source: PubChem BioAssay AID1053144 (Broad Institute, 2014)
Hit rate of the full screen: of about 3,400 compounds, about 160 (4.7%) were called active. The list is a sample of the results. Results with a measured potency or affinity are listed apart. Unmarked numbers belong to inactive results.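 Rule for the calls: active = fitted curve reaches 30% activation at a concentration no higher than the top valid tested dose, luminescence rising; inconclusive = no clear call, values can overlap the other calls; inactive = signal moving opposite to the expected increase, plus the rest.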

Experiment: Wnt/beta-catenin signaling activators, dose response, cell-based, iPS-derived NPC, luciferase, Wnt3a, cherry-pick (AID 1053144);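 note: Wnt3a stimulus is conditioned medium from Wnt3a-transfected mouse L cells at 5% in well; 0% = neutral control wells and 100% = CHIR-99021 positive control wells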
Details: NPC TCF/LEF luciferase reporter, Wnt3a EC25, 24 h; series mostly up to 26 µM; activation: at the top concentration

| SMILES | activation |
| --- | --- |
| Cc1ccc(C(=O)Nc2cc3c(oc2=O)CCCC3=O)cc1 | 9.54% |
| Cn1nnc2cc(C(=O)Nc3ccc4ccccc4c3)ccc21 | 16.4% |
| CCOc1ccc(-n2c(COc3ccc(C)cc3)nnc2SCC(N)=O)cc1 | 14.3% |
| CCOc1ccc(C2C=C(c3ccccc3)Nc3nnnn32)cc1 (centres undefined) | 2.97% |
| COc1ccc(C(=Cc2ccccc2[N+](=O)[O-])C(=O)O)cc1 | 11.6% |
| O=C(Nc1ccc(NC(=O)c2cccs2)cn1)c1ccccc1 | 5.59% |
| O=C(Nc1ccc(NC(=O)C2CC2)cn1)c1ccccc1Cl | 5.17% |
| COc1cc(NC(=O)c2cccs2)ccc1NC(=O)c1ccco1 | 11.8% |
| O=C(NCC1CCCO1)c1cc(-c2ccc(Cl)cc2Cl)on1 (centres undefined) | 12.2% |
| O=C(Nc1ccc(F)cc1)c1cc(-c2ccccc2)no1 | 6.64% |
| Cc1cc([N+](=O)[O-])ccc1NC(=O)/C=C/c1cccs1 | 10.2% |
| COc1ccc2[nH]c3c(NCCCOC(C)C)ncnc3c2c1 | 13.2% |
| CCN(C(=O)C=Cc1ccco1)c1ccccc1 | 4.04% |
| O=C(CNc1ccc2ccccc2c1)N/N=C/c1ccc(OC(=O)/C=C/c2ccco2)cc1 | 23.3% [at 12 µM] |
| Cc1ccccc1Cn1nnc(-c2cccc(C(=O)O)c2)n1 | 4.93% |
| COc1ccc(S(=O)(=O)n2ccc(-c3cnc(-c4ccccc4)s3)n2)cc1 | 4.09% |
| Cc1cccc(Nc2nc(-c3ccc(F)c(C)c3)cs2)n1 | 4.46% |
| CC1CCCCN1C(=O)c1cc(-c2ccc3c(c2)OCO3)on1 (centres undefined) | 9.54% |
| Oc1oc(-c2ccc(Br)cc2)nc1/C=N/c1ccccn1 | 8.38% |
| Cc1cccc(N2CC(C(=O)NC3CCCCCC3)CC2=O)c1C (centres undefined) | -1.43% |
| COCC(=O)Nc1nc2ccc(C)cc2s1 | 6.09% |
| CCCC(=O)Nc1nc2ccc(OCC)cc2s1 | 16.3% |

| SMILES | activation |
| --- | --- |
| CCC(=O)Nc1nc2cc(OC)ccc2s1 | 13.7% |
| COc1ccc2sc(NC(C)=O)nc2c1 | 11% |
| Cc1ccc(-c2cn3c(=O)cc(C)[nH]c3n2)cc1 | 12.7% |
| CCN(CC)S(=O)(=O)c1ccc(NS(=O)(=O)c2cccc(C)c2)cc1 | 9.12% |
| Cc1ccc(/C=N/Nc2ncnc3nc[nH]c23)cc1 | 12.2% |
| Cc1cccc(N2CCN(C(=O)CCCOc3ccccc3)CC2)c1C | 6.59% |
| CCN1C(=O)CCN(C2CCCC2)c2nc(Nc3ccc(C(=O)NC4CCN(C)CC4)cc3OC)ncc21 | 4.88% |
| CC(=O)Nc1ccc(C(=O)COC(=O)C2CC2C)c(F)c1 (centres undefined) | 3.26% |
| Fc1ccc(-c2ccc3c(n2)CCCN3Cc2ccccn2)cc1 | 9.57% |
| O=C(NC(=O)c1ccccc1)Nc1ccccc1O | 4.25% |
| O=C(Nc1ccccc1N1CCN(c2ccccc2)CC1)c1ccccc1 | -3.36% |
| Oc1[nH]c2ccccc2c1C=Nc1ccc2c(c1)OCO2 | 14.2% |
| COc1ccccc1C(=O)N(C)c1nnc(-c2ccccc2)s1 | 17.6% |
| CCOc1cccc(C(=O)Nc2ccc3c(c2)OCCO3)c1 | 5.21% |
| c1ccc2oc(-c3ccn[nH]3)cc2c1 | 10.9% |
| CCNc1nc(-c2cc3ccccc3o2)cs1 | 2.6% |
| Oc1ccc(Cl)cc1CNc1nccs1 | 10.9% |
| CN(C)c1ccc(/C=N/NC(=O)c2ccn(C)n2)cc1 | 13.3% |
| O=C(NCCc1cccs1)C1CC(c2ccccc2[N+](=O)[O-])=NO1 (centres undefined) | 9.24% |
| Clc1ccccc1CSc1nc2ccncc2[nH]1 | 8.37% |
| CC(=O)Nc1ccc2nc(-c3ccccn3)[nH]c2c1 | 3.19% |
| c1ccc(-c2ccc(-c3ccccn3)s2)nc1 | 13.1% |

| SMILES | activation |
| --- | --- |
| NC(=O)c1ccccc1OCc1nc2ccccc2s1 | 8.49% |
| Cc1ccc(NC(=O)c2cc3c(s2)CCCC3)cc1 | 16.9% |
| COc1ccc2cc(-c3ccccc3)ncc2c1 | 11.6% |
| COc1ccc(-c2cc(-c3ccc(OC)cc3)[nH]n2)cc1 | 3.32% |
| Cc1ccc(C)c(NC(=O)c2cc3ccccn3n2)c1 | 10.6% |
| O=C(Nc1ccc(Br)cc1)c1cc2ccccn2n1 | 9.98% |
| Clc1ccc(-n2nnc(-c3cccnc3)n2)cc1Cl | 9.11% |
| O=C(Nc1ccc(F)cc1F)c1csc(-c2cccs2)n1 | 8.48% |
| Cc1nc([N+](=O)[O-])cn1CC(O)c1ccc(Cl)cc1 (centres undefined) | 0.757% |
| Nc1c(C(=O)c2ccccc2)oc2ccc(Br)cc12 | 5.38% |
| COc1ccc(C(=O)c2oc3ccc(OC)cc3c2N)cc1 | 9.38% |
| COc1ccc(C(=O)Nc2ccc3c(c2)nc2n3CCSC2)cc1 | 12.5% |
| Cc1ccc2cc(C#N)c(SCC(=O)N3CCCC3)nc2c1 | 8.83% |
| NC(=O)C(=O)N/N=C1\CCc2ccccc21 | 10.6% |
| CC(=O)Nc1cccc(NC(=O)CCCC(=O)O)c1 | -0.366% |
| O=C(CC(=O)c1ccccc1)Nc1ccccc1 | 12.6% |
| CC(C)c1ccc(Nc2nnc(SCC(=O)NCC3CCCO3)s2)cc1 (centres undefined) | 16.7% |
| CCCc1cc(C(=O)Nc2cccc(Cl)c2)no1 | 5.04% |
| CCCc1cc(C(=O)Nc2cccnc2)no1 | 10.9% |
| O=C(Nc1ccc(N2CCCCC2)cc1)c1cncc(Br)c1 | 15.3% |
